From PubChem BioAssay
Platelet DG rel: inhibitors of platelet dense granule secretion, primary screen, cell-based, MLPCN, human platelets; human platelet-rich plasma, SFLLRN dense granule ATP release, luminescence; inhibition, %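 (compounds screened at 7.5 µM in platelet-rich plasma)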; actives 0.22% (n = 300,000);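 active means mean replicate score, as percent of positive control, at or above 50; inconclusive means mean below 50 but at least one replicate at or above 50; inactive means mean and every replicate below 50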
PolyA inhibitor: polyadenylation inhibitors in yeast reporter cells, primary screen, luminescence, S. cerevisiae; S. cerevisiae SKY197-pL101 polyadenylation reporter, beta-gal luminescence; efflux-impaired pdr1/pdr3 knockout yeast; score 100 = 6 SD above DMSO; activity score, % at 12 µM; actives 0.02% (n = 300,000); AID 1875, 2009;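 active means lowest replicate activity score at least 50, where 100 means six control SD above control mean; inconclusive means lowest score under 50 but half or more replicates reach 50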;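 further: yeast exposed to compound for 9 h at 30 °C; higher score means more reporter readthrough which indicates perturbed polyadenylation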
SKKanGAS inh: S. pyogenes SKKanGAS growth inhibitors in kanamycin, primary screen, streptokinase expression inhibitor project, SKKanGAS strain, BacTiter-Glo luminescence | 6 h | inhibition, % at 7.5 µM | actives 1.3% (n = 300,000);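 active means mean replicate score, as percent of positive control median, at least 50; inconclusive means mean below 50 but one replicate at or above 50; inactive means mean and every replicate below 50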;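 further: strain carries kanamycin resistance gene driven by streptokinase promoter and grows in 40 µg/ml kanamycin; loss of luminescence reflects streptokinase promoter inhibition or plain growth inhibition; 0% = median of DMSO wells and 100% = positive control at its reference dose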
Calb FLC: C. albicans growth inhibition with fluconazole, primary screen, CaCi-2 strain, Alamar Blue fluorescence; C. albicans CaCi-2 (fluconazole-resistant clinical isolate) + fluconazole, 48 h; growth inhibition, % (test concentration not listed); actives 0.57% (n = 300,000);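 active means growth inhibition above about 58% in most replicates, limit read from the data, passing the limit was not always enough; inconclusive means exactly half the replicates above a set limit; inactive means most replicates below a set limit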;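 further: all wells also contain fluconazole at 8 µg/ml as a sub-toxic cotreatment; 0% = median of DMSO wells and 100% = median of geldanamycin control wells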
Yeast superoxide: reduction of superoxide in aged yeast, primary screen, HTS; AID 2690, 2010; actives 0.18% (n = 330,000); superoxide response (% of plate mean), % at 10 µM; S. cerevisiae aged cells, superoxide DHE fluorescence; active compounds read low;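 active means superoxide response under a set limit, about three screen SD below normal, cut at about 65% in these data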;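 further: yeast aged for seven days with compound at 30 °C before DHE staining; 100% = average MFI of all compound-treated wells on the plate with controls excluded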
CR mimetic CP: superoxide lowering in aged yeast cells, confirmation, cherry picked compounds; shares compounds with Yeast superoxide; S. cerevisiae aging, superoxide DHE fluorescence; active compounds read low; superoxide response (% of plate), % at 10 µM; actives 1% (n = 850); AID 434994, 2010;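 active means superoxide signal below 65% of the plate average of sample wells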;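 further: cells aged with compound for 7 days at 30 degrees C before staining; 100% equals mean DHE fluorescence of all compound wells on the plate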
DHE fluor count: DHE quenching or ROS scavenging interference in aged yeast, artefact control for yeast caloric restriction mimetic project, S. cerevisiae BY4741, flow cytometry | shares compounds with Yeast superoxide | fluorescence response, % at 10 µM | 850 tested, under 10 active | DHE fluorescence; active compounds read low | AID 435000, 2010;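 active means fluorescence response below 15%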;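 further: percent of the mean fluorescence averaged over all compound wells on the plate; lower means stronger quenching of DHE signal or ROS scavenging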
The depositor's hits bear a star; i = inactive; u = inconclusive; x = not tested or not shown. Hits are enriched below; roughly 2% of the tested compounds scored in any of these assays.

SMILES	Platelet DG rel	PolyA inhibitor	SKKanGAS inh	Calb FLC	Yeast superoxide	CR mimetic CP	DHE fluor count
Cc1ccc(-c2csc(NC(=O)C3=NN(C4CCS(=O)(=O)C4)C(=O)CC3)n2)cc1 (stereo unspecified)	1.2	13.0	-7.8	1.4	102.4	x	x
CC(C)NC(=O)c1ccc(C(C)C)cc1	-5.2	-1.8	-8.5	-1.8	52.0*	108.0	105.6
O=C1CCCN1S(=O)(=O)c1ccccc1	-0.8	-7.6	3.2	-17.5	91.5	115.0	107.5
O=C1C=CC(=O)N1c1ccc(Sc2ccc([N+](=O)[O-])cc2)cc1	8.0	-99.8	-6.7	-3.4	98.0	x	x
Cc1cc(C)cc(NC(=O)N2CCNC(=O)C2CC(=O)Nc2cc(Cl)ccc2Cl)c1 (stereo unspecified)	16.6	-7.9	-3.7	12.0	64.5*	99.3	109.1
CC(=O)NC12CC3CC(C1)CC(C(=O)Nc1c(C)n(C)n(-c4ccccc4)c1=O)(C3)C2	15.2	1.6	-0.1	-7.3	62.0*	96.7	107.8
CC(=O)Nc1cccc(NC(=O)CSc2nnc(NC(=O)c3ccco3)s2)c1	9.4	9.8	26.5	-0.4	94.5	x	x
COc1cc(SC)ccc1C(=O)N1CCN(c2ccc(O)cc2)CC1	-0.4	10.6	-3.0	-31.2	85.8	100.1	93.7
Cc1ccc(N(CN2CCCC2=O)C(=O)c2ccccc2)cc1	-0.9	1.8	-1.5	u	92.3	x	x
CCN(CC)Cc1cc(NC2=NS(=O)(=O)c3ccccc32)ccc1OC(=O)c1ccccc1	-9.4	3.8	-14.7	-4.3	62.7*	102.7	108.6
C=CCn1c(SCC(=O)Nc2cc(C)ccc2OC)nnc1-c1ccco1	-2.2	3.2	-1.1	-1.8	115.5	95.8	91.1
Fc1ccccc1COc1ccc(C(=S)N2CCCC2)cc1	3.3	-16.4	14.4	-3.1	64.8*	107.2	92.7
COc1cc(C)c(/C=C(\C#N)C(=O)Nc2cccc(C)c2)cc1C(C)C	-11.0	0.8	-0.3	-17.4	50.2*	102.0	95.4
NC(=O)c1ccccc1NS(=O)(=O)c1ccccc1	3.5	4.9	5.8	-2.3	111.1	101.1	91.7
CCOc1cccc(-c2nnc(SCC(=O)Nc3ccc(OC)c(OC)c3)n2N)c1	4.7	-2.2	11.5	-0.9	85.5	91.7	93.7
COc1cccc(-c2cc3nc(-c4ccccc4)cc(=O)n3[nH]2)c1	0.7	9.0	20.3	5.8	88.8	91.1	96.5
O=C(NCCC1=CCCCC1)c1c(O)nc2ccccn2c1=O	4.5	69.1*	3.1	1.8	63.8*	84.7	94.2
O=C1CC(=C2c3ccccc3-c3ccccc32)C(=O)N1CCCCN1CCN(c2ccccc2)CC1	-0.6	5.9	-0.4	-34.6	14.6*	97.2	94.1
COc1ccc(C(=O)N/C(=C/c2ccccc2F)C(=O)NCCN2CCOCC2)cc1OC	-4.5	-2.8	-1.9	x	101.7	x	x
CCS(=O)(=O)c1ccc(OC)c(N=Nc2ccc(O)c3ncccc23)c1	1.9	4.7	23.1	-11.6	108.8	x	x
COc1ccc(OC)c(-c2csc(NC(=O)C3COc4ccccc4O3)n2)c1 (stereo unspecified)	1.4	5.0	20.5	2.9	105.9	x	x
O=C(Nc1ccc2nc3ccccc3nc2c1)c1ccccc1	-13.9	16.0	10.1	-1.2	46.5*	59.1*	94.2
COc1cc(-c2nnc(SCC(=O)c3ccccc3)o2)cc(OC)c1OC	12.5	-1.3	-14.1	26.9	113.3	x	x
O=C(Nc1ccc(F)c(F)c1)c1ccc(F)c(S(=O)(=O)N2CCOCC2)c1	0.7	14.9	-5.1	1.8	56.0*	120.4	110.0
COc1ccccc1NC(=O)CSc1ccc(-c2ccco2)nn1	-3.6	4.5	-1.8	-2.5	96.6	x	x
SMILES	Platelet DG rel	PolyA inhibitor	SKKanGAS inh	Calb FLC	Yeast superoxide	CR mimetic CP	DHE fluor count
N#C/C(=C(/O)COc1ccccc1)c1nc2ccccc2s1	-8.6	3.2	u	7.2	105.2	x	x
COc1ccc(CC(=O)NNC(=O)COc2ccc(C)cc2)cc1S(=O)(=O)N1CCOCC1	1.5	-3.5	-2.0	1.1	97.7	x	x
COc1cccc(NC(=O)CSc2nnc(-c3cccc(OC(C)C)c3)n2N)c1	-2.5	-8.6	-7.6	2.3	90.2	i	101.0
O=C(Nc1ccc(OC(=O)c2ccco2)cc1)c1ccco1	-4.3	2.9	3.1	-1.6	94.2	x	x
COc1ccccc1C(=O)N1CCN(c2cccc(Cl)c2)CC1	-24.6	3.2	-1.0	-10.9	95.5	79.5	96.8
N#Cc1ccc(Cl)cc1NC(=O)CNCc1cccs1	-5.9	13.0	-7.4	0.2	63.4*	95.8	92.6
Cc1ccccc1C(=O)NNC(=O)/C=C/c1ccccc1	2.6	10.8	-2.9	6.7	92.2	x	x
COc1ccc(S(=O)(=O)c2nnn(-c3cccc(Cl)c3)c2N)cc1	3.5	-2.8	-5.8	-14.0	98.0	x	x
COc1ccc2c(c1)c1nnc(SC)nc1n2C	0.6	96.1*	8.3	1.5	43.8*	66.5	87.4
Nc1ccc(Nc2nc3ccccc3[nH]2)cc1	13.6	-0.8	5.9	-0.5	111.1	x	x
COC(=O)c1cccc(C#CC(NP(=O)(c2ccccc2)c2ccccc2)c2ccccc2)c1 (stereo unspecified)	-4.9	-19.9	22.3	12.7	95.1	x	x
Cc1cccc(NC(=O)c2cc(C)nc3ccccc23)c1	-2.1	10.7	-2.6	10.2	55.6*	96.9	92.7
CCn1c2ccc(CC(=O)O)cc2c2cc(CC(=O)O)ccc21	7.4	8.1	6.6	-19.5	105.4	100.5	102.6
CC(=O)Nc1ccc(NC2=Nc3ccccc3N3C2=Nc2c(c(C)nn2-c2ccccc2)C3c2ccccc2)cc1 (stereo unspecified)	10.5	12.5	15.7	-1.7	98.5	x	x
CC(C)c1ccc(/C=C/C(=O)NC(=S)Nc2ccc(CN3CCOCC3)cc2)cc1	-5.2	-88.9	-12.4	-8.2	61.5*	101.5	91.8
CN(NC1OC(=O)c2ccccc21)c1ccc(Cl)cc1[N+](=O)[O-] (stereo unspecified)	0.0	-5.7	10.6	-8.8	55.3*	82.6	111.4
